This passage reports fold induction results from PubChem BioAssay AID1465 (SRMLSC, 2008).

About 160 (0.073%) of roughly 220,000 compounds were called active. Only a sample is shown. Entries with a potency or affinity are not part of this list. Unmarked numbers belong to inactive results.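 Rule for the calls: active = fold induction of absorbance versus untreated yeast above a set limit, then at least 30% activation at any dose in follow-up; inconclusive = repeats straddling the limit, or above it without dose testing; inactive = fold induction below the set limit.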

The nature of the assay: enhancers of respiration in Yfh1-depleted yeast, dose response, Friedreich's ataxia, plus single-dose screen (AID 1465). The settings on record: S. cerevisiae Yfh1-off respiration, WST-1 reduction, 72 h; at 50 µM; stronger effect = higher value.
On to `CC[n+]1c(/C=C(\C)SC)sc2ccccc21`, for which the fold induction is 0.92.
For the compound `CC[n+]1c(/C=C2\C=C(C)CC(C)(C)C2)sc2ccccc21`, the fold induction was 0.86.
To `CC[n+]1c(/C=C2\C=C(C)CC(C)C2)sc2ccccc21` (centres undefined) belongs 0.873; to `CC[n+]1c(/C=C2/C=C(C)CC(C)C2)sc2ccccc21` (centres undefined), 0.96.
Under `COc1ccc(C(=O)COC(=O)c2ccc(N(C)C)cc2)cc1` stands 1.01.
To `Cc1[nH]nc(SCC(=O)NC2CCCC2)c1[N+](=O)[O-]` belongs 1.05; to `COCC(=O)N1CCCN(c2nc3c(C)cccc3cc2C#N)CC1`, 0.96; to `CCC(=O)N1COC[C@@H]1Cc1ccccc1`, 1.04.
For the compound `COC(=O)c1cc2c(ccn2-c2ccc(F)cc2)n1Cc1ccc(C#N)cc1`, the fold induction is 1.03.
Under `Cn1cccc1/C=C1\SC(=S)N(Nc2ccccc2)C1=O` stands 1.02; under `Cn1cccc1/C=C1\SC(=S)N(NC(=O)c2ccccc2)C1=O`, 1.81.
In the case of `O=C(O)C(Cc1ccccc1)N1C(=O)/C(=C/c2ccccc2)SC1=S` (centres undefined), the fold induction was 0.93.
To `CCC(C(=O)O)N1C(=O)/C(=C/C(C)=C/c2ccccc2)SC1=S` (centres undefined) belongs 1.22; to `NC(=O)c1cccc2c(=O)oc3ccccc3c12`, 0.99; to `CN1CCN(C(=O)c2cc(C(C)(C)C)cc(C(C)(C)C)c2)CC1`, 1.02.
Under `Cn1nnnc1P(=O)(c1ccccc1)c1ccccc1` stands 1.15.
Under `O=C(Nc1ccccc1-c1nc2ccccc2[nH]1)c1ccc(N2C(=O)CCC2=O)cc1` stands 1.11.
As to `CC1=C(N2CCOCC2)CCC1=O`, the fold induction is 0.92.
To `O=c1c(N2CCOCC2)c(N2CCOCC2)c1=O` belongs 1.08; to `Cc1nc2ccc(NC(=O)COc3ccccc3[N+](=O)[O-])cc2s1`, 0.97; to `CN(C(=O)COC(=O)c1ccc(Cl)cc1N)C1CCCCC1`, 1.06.
Take `CC(=O)c1cccc(NC(=O)N2CCCC2C(=O)Nc2c(C)cccc2C)c1` (centres undefined): the fold induction is 1.07.
To `COc1ccc(C2=NN(c3nc4ccccc4s3)C(=O)/C2=C\N(C)C)cc1` belongs 1.14; to `COc1ccc(C2=NN(c3nc(C)cc(C)n3)C(=O)C2)cc1`, 1.09.
To `CC(=O)Oc1cccc(-c2nc3ccccc3c(=O)o2)c1` belongs 0.89.
For the compound `CCOC(=O)c1[nH]c2ccccc2c1NC(=O)C1CCCCC1`, the fold induction was 1.05.
To `Cc1ccc2c3c(cccc13)-c1ccccc1C2=O` belongs 0.91; to `Cc1coc2c1C(=O)C(=O)c1c-2ccc2c1CCCC2(C)C`, 1.54.
As for `Cc1ccc(CN2C(=O)CCC2C(=O)NC(C)C)cc1` (centres undefined), the fold induction was 1.04.
Under `COc1ccc2c(c1)c(CCN1C(=O)c3ccccc3C1=O)cn2C(=O)c1ccco1` stands 1.01; under `CCOc1cc(/C=N\O)cc(Cl)c1OCC`, 0.87.
Under `CCOc1ccc2nc3ccc4[nH]onc4c3c2c1` stands 0.93.
To `O=C1C=C(Nc2ccccc2)c2ccccc2C1=O` belongs 1; to `CCCCNC1=CC(=O)C(=O)c2ccccc21`, 2.68.
For `O=C(C1CCCO1)N1CCN(C(=S)Nc2ccccc2Cl)CC1` (centres undefined), the fold induction is 0.94.
Under `COCCCn1c(SCc2nnc(-c3ccc(OC)c(OC)c3)o2)nnc1-c1ccncc1` stands 1.13; under `COc1cc(/C=N/NC(=O)c2ccc(C)nc2)cc([N+](=O)[O-])c1O`, 1.21.
To `COC(=O)N/N=C/c1cc(OC)c(O)c([N+](=O)[O-])c1` belongs 1.19.
To `COC(=O)C1CCN(C(=O)Cc2c(OC)ccc3cc(Br)ccc23)CC1` belongs 0.95; to `CCOC(=O)C1(Cc2cccc(OC)c2)CCN(CC=C(C)C)CC1`, 1.02.
For `O=[N+]([O-])c1ccc(Sc2cccc3cccnc23)c2cccnc12`, the fold induction is 1.02.
With `O=[N+]([O-])c1cccc(CSc2cccc[n+]2[O-])c1`, the fold induction is 1.1.
To `CCN(C(=O)CSc1ncccc1C(=O)Oc1cccc([N+](=O)[O-])c1)c1cccc(C)c1` belongs 0.93; to `O=C(NCCNc1ccc([N+](=O)[O-])cc1)c1ccco1`, 1.23; to `CCN(CC)S(=O)(=O)c1ccc(N/N=C/c2cccnc2)nc1`, 1.09.
To `c1cncc(CSc2ccc(-c3cccnc3)nn2)c1` belongs 1.13; to `Clc1ccc(CSc2ccc(-c3ccccn3)nn2)cc1`, 0.99; to `Cc1cc(C(=O)N/N=C/c2ccccc2Br)no1`, 0.94.
To `COC(=O)c1nc(NC2=NCCCCC2)n[nH]1` belongs 1.02; to `COC(=O)c1cc(OC)c(OC)cc1NC(=O)c1cccc(OC)c1OC`, 1.09; to `O=C(C=C1CCN(c2ncc(C(F)(F)F)cc2Cl)CC1)NNC(=O)Nc1ccccc1`, 0.89.
Regarding `O=C1NN(c2ccc(F)cc2)C(=O)/C1=C\c1cnn(-c2ccccc2)c1`, the fold induction was 1.14.
Regarding `COc1ccc(NC(=O)c2csc3c2CCCCC3)c(OC)c1`, the fold induction was 1.
`COc1ccc(CNC(=O)CCS(=O)(=O)Cc2ccc(C)cc2)c(OC)c1`: the fold induction was 0.98.
To `CCOC(=O)c1cnn(-c2ccccc2)c1NC(=O)c1ccccc1C` belongs 0.92; to `CCN(CC)c1ccc(/C=N/NC(=O)c2cccc(S(=O)(=O)Nc3ccccc3OC)c2)cc1`, 1.14.
On to `COc1ccccc1NS(=O)(=O)c1cccc(C(=O)N/N=C/c2ccccc2OCC(=O)O)c1`, for which the fold induction is 0.99.
`O=C(NCc1n[nH]c(=S)n1-c1ccc(Cl)c(Cl)c1)c1cccs1`: the fold induction was 0.98.
Turning to `O=C(NNC1=C(C(=O)C(F)(F)F)CCC1)c1ccc(Cl)cc1`, the fold induction was 1.11.
Under `O=C(NNC1=C(C(=O)C(F)(F)F)CCC1)c1ccccc1Cl` stands 1.02; under `O=C(NNC1=C(C(=O)C(F)(F)F)CCC1)c1ccncc1`, 1.05; under `O=C(NNC1=C(C(=O)C(F)(F)F)CCC1)c1ccccc1O`, 0.82.
Under `CN(C)c1ccc(NC(=O)C(=O)NCCOc2ccccc2)cc1` stands 0.95; under `CC(C)=CC(=O)OCC(=O)Nc1cc(C)cc(C)c1`, 0.86.
